# Columns and labels:
# [1] = qHTS profiling of the MIPE4 collection as inhibitors of Plasmodium falciparum (3D7) proliferation (AID 743344);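 also: scaled between DMSO vehicle wells and 0.29 µM artemisinin as full inhibition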; conditions: P. falciparum 3D7 in erythrocytes, SYBR Green DNA fluorescence, 72 h; at 28.5 µM unless noted
# In short: (§1)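 Parasite DNA was quantified by SYBR Green I fluorescence (ex 485, em 535 nm) after overnight lysis in saponin/Triton buffer at room temperature. Cultures at 0.3% parasitemia and 2.5% hematocrit were first exposed to compound for 72 h at 37 C; signals were normalised to artemisinin (0.29 uM) and vehicle wells.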
# [2] = qHTS profiling of the MIPE4 collection as inhibitors of Plasmodium falciparum (DD2) proliferation (AID 743345); conditions: P. falciparum Dd2 in erythrocytes, SYBR Green DNA, 72 h; at 28.5 µM unless noted
# In short: as §1
# [3] = qHTS profiling of the MIPE4 collection as inhibitors of Plasmodium falciparum (DD2) proliferation (Rep 2) (AID 743346); conditions: P. falciparum Dd2 in erythrocytes, SYBR Green DNA, 72 h; at 28.5 µM unless noted
# In short: as §1
# [4] = qHTS profiling of the MIPE4 collection as inhibitors of Plasmodium falciparum (HB3) proliferation (AID 743347);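 also: plate controls were DMSO vehicle wells for no effect and artemisinin wells for full effect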; conditions: P. falciparum HB3 in erythrocytes, SYBR Green DNA, 72 h; at 28.5 µM unless noted
# In short: as §1
# [5] = High-throughput drug toxicity screening in the BPDCN cell line Gen2.2 (AID 1224824); conditions: Gen2.2 BPDCN cells; at 45.8 µM (top of the series) unless noted;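 also: cells exposed to compounds for 48 h before reading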
# In short: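 Gen2.2 cells (500/well) in phenol red-free RPMI with 10% FBS were exposed to compounds for 48 h at 37 °C, 5% CO2. Viability was read by CellTiter-Glo luminescence and normalized to DMSO (100%) and 9.2 uM bortezomib (0%).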
SMILES,"parasite growth, % of DMSO control [1] [%]","parasite growth remaining, % of DMSO control (lower = more inhibition) [2] [%]","parasite growth, % of control (lower = inhibition) [3] [%]","growth, % of control [4] [%]","cell viability, % of control (lower = more cytotoxic) [5] [%]"
Cn1cc(-c2ccc3ncc(Cc4ccc5ncccc5c4)n3n2)cn1,26.2,60.3,33.6,13.9,45.5
N#Cc1c(NC(=O)c2cccc3ccccc23)sc2c1CCCC2,69.2,81.7,90,69.7,83.4
CO[C@@H]1[C@@H](O)[C@H](O)[C@@H](n2c3c(Cl)cccc3c3c4c(c5c6cccc(Cl)c6[nH]c5c32)C(=O)NC4=O)O[C@@H]1CO,7.5,7.89,8.26,8.64,12.9
Nc1cccc2c1C(=O)N(C1CCC(=O)NC1=O)C2=O (stereo not given),97.4,95.1,113,49.9,52.1
N#CC(=C(O)c1ccc(Cl)cc1Cl)c1nc2cc(Cl)ccc2c(=O)[nH]1,36.6,99.7,99,74,34.3
Nc1nc(N)c2nc(-c3cccc(O)c3)c(-c3cccc(O)c3)nc2n1,15.5,10.5,26.2,11,15.8
O=C(Nc1ccc(Oc2ccnc3[nH]ccc23)c(F)c1)c1cccn(-c2ccc(F)cc2)c1=O,35.8,69.1,29.2,7.02,83
Nc1ccn(C2CO[C@H](CO)O2)c(=O)n1 (stereo not given in full),95.7,105,89.7,75.5,203
CC(C)n1cnc2c(NCCc3ccc(O)cc3)nc(-c3csc4ccccc34)nc21,5.76,9.54,13.2,8.98,11.4
O=C1NC(=O)[C@@H](c2cn3c4c(cccc24)CCC3)[C@H]1c1c[nH]c2ccccc12,54.8,94.8,86.1,60.4,4.68

# — PubChem BioAssay (NCATS)
